The values below come from publication PMC7862700, “An all-to-all approach to the identification of sequence-specific readers for epigenetic DNA modifications on cytosine”.

What all share (experiment): DAPPL (digital affinity profiling via proximity ligation, sequencing); 10 mM Tris-HCl pH 7.5, 50 mM NaCl, 1 mM DTT, 4% glycerol, room temperature, 30 min; GST-TFs on glutathione beads, 16-mer random dsDNA library, 0.1% formaldehyde crosslink after washing; high values mean tight binding
What all share (conditions): protein: recombinant; tags: N-terminal GST; dsDNA, one strand shown

In one assay the target is T1, FLI1 (Homo sapiens, UniProt Q01543 1-452).
T1 sequence: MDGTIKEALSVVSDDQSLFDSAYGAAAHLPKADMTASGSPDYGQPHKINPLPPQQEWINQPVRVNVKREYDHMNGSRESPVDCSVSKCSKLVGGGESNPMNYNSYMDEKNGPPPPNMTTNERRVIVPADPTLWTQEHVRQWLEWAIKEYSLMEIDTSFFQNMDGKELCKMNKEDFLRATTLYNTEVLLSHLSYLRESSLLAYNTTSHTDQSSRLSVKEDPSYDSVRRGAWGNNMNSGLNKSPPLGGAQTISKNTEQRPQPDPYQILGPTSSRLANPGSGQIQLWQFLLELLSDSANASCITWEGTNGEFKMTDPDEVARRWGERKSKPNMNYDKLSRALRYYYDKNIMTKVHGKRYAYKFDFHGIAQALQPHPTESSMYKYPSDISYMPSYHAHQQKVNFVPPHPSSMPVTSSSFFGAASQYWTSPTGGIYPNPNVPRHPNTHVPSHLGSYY
The method, boiled down: (§1)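 Binding signal is given per hexamer as its read frequency for a factor divided by its frequency in the tag-only sample. GST-fused human transcription factors were expressed in yeast, captured on glutathione beads, barcoded with DNA and pooled with that sample, then incubated with 200 nmole of a 16-mer random double-stranded DNA library in Tris/NaCl/DTT/glycerol buffer for 30 min at room temperature. The pools were then washed, crosslinked, proximity-ligated, amplified by PCR and sequenced on an Illumina NextSeq500.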

The next assay deals with T2, ELK1 (Homo sapiens, UniProt P19419 1-428).
T2 sequence: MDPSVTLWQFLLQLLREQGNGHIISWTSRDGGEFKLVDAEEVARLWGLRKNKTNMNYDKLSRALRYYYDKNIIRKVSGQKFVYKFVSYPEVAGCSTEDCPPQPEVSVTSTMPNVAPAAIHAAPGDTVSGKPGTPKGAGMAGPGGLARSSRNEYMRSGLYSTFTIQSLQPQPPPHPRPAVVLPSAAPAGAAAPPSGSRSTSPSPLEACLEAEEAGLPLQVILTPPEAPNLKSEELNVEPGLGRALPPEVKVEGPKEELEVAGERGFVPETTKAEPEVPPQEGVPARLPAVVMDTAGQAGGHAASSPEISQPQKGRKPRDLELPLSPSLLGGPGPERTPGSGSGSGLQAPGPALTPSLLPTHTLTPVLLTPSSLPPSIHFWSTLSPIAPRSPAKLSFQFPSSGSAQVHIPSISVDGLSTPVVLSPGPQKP
In short, it runs like this:
as §1

The next assay concerns the target T3, GABPA (Homo sapiens, UniProt Q06546 1-454).
T3 sequence: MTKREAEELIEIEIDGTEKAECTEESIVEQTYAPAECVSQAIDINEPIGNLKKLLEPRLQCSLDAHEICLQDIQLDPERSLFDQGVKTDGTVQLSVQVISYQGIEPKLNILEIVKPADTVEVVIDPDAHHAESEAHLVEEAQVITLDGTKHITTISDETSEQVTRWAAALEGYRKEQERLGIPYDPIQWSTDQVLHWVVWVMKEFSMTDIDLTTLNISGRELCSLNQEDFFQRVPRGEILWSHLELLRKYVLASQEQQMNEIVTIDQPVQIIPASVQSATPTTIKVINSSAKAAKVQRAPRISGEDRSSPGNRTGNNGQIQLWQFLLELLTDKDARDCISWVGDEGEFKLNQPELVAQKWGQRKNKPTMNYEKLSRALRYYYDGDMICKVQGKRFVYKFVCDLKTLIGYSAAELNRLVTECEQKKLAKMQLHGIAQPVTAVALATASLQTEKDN
In short, it runs like this: as §1

For a further assay, the target named is T4, ERG (Homo sapiens, UniProt P11308 1-479).
T4 sequence: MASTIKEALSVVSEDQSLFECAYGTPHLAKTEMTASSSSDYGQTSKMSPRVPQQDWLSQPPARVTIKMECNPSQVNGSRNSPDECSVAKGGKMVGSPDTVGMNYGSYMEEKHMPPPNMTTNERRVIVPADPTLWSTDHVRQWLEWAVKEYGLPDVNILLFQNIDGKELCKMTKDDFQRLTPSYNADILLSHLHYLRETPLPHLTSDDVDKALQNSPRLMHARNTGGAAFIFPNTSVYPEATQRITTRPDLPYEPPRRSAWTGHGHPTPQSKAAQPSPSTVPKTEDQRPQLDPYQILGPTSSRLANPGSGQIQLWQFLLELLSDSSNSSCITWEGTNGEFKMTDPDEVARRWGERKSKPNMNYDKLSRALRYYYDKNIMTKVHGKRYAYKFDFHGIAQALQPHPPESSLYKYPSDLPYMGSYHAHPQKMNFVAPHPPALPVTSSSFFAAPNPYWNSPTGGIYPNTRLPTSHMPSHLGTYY
In short, it runs like this: as §1

The next assay deals with ELF1 (Homo sapiens, UniProt P32519 1-619). In short, it runs like this:
as §1

The target of another assay is T5, EHF (Homo sapiens, UniProt Q9NZC4 1-300).
T5 sequence: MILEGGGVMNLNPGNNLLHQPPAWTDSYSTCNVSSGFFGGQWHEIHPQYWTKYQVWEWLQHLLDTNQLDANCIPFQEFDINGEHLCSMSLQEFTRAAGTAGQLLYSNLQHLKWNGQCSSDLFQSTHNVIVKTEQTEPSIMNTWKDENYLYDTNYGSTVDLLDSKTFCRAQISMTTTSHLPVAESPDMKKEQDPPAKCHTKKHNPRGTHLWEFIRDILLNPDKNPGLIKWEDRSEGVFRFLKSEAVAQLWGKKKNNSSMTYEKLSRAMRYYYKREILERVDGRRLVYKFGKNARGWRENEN
The method, boiled down: as §1

Another assay addresses SPI1 (Homo sapiens, UniProt P17947 1-270). The method, boiled down:
as §1

The next assay addresses SPIB (Homo sapiens, UniProt Q01892 1-262). In short, it runs like this: as §1
The next assay addresses T6, ELK3 (Homo sapiens, UniProt P41970 1-407).
T6 sequence: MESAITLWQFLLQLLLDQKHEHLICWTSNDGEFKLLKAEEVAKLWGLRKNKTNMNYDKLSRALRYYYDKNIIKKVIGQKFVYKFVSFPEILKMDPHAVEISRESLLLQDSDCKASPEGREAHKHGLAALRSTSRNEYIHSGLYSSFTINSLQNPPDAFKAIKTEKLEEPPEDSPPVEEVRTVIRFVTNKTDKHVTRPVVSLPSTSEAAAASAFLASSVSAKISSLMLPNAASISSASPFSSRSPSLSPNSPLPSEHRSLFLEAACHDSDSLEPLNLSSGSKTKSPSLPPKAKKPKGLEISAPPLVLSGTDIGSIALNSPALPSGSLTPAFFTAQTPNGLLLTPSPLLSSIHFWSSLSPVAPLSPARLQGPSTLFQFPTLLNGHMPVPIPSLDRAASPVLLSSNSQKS
The method, boiled down: as §1

ELF1, sequence (P32519 whole entry): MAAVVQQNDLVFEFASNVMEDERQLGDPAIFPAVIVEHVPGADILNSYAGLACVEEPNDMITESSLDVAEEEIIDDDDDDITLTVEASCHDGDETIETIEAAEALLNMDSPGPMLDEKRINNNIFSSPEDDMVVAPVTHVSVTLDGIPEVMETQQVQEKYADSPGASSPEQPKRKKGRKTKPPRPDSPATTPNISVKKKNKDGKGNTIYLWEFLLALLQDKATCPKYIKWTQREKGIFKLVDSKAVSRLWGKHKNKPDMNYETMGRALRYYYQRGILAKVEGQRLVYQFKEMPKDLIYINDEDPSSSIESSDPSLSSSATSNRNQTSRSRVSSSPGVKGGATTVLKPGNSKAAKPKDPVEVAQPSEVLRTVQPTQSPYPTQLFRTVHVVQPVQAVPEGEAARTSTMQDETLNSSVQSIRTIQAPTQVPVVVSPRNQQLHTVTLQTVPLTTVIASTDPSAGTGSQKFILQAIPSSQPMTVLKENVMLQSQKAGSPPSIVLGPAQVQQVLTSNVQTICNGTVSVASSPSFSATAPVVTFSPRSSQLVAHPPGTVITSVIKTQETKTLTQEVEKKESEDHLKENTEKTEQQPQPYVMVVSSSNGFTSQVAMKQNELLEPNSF
SPIB, sequence (Q01892 whole entry): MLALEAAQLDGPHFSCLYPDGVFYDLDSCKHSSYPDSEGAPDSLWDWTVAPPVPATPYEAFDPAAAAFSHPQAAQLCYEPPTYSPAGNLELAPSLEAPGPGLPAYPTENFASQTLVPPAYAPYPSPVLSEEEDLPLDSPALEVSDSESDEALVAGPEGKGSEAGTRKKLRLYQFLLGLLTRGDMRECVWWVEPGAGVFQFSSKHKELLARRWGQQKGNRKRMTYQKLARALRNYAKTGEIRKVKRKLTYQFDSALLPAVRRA

As for TCACCC, the binding signal is 1.23 fold enrichment (6-mer frequency, TF over GST control) with FLI1; 1.23 fold enrichment (6-mer frequency, TF over GST control) in the assay with ELK1; 1.21 fold enrichment (6-mer frequency, TF over GST control) with GABPA; 1.13 fold enrichment (6-mer frequency, TF over GST control) with ERG; 1.2 fold enrichment (6-mer frequency, TF over GST control) in the assay with ELF1; 1.06 fold enrichment (6-mer frequency, TF over GST control) with EHF. For the same sequence, the binding signal in the assay with SPI1 was 1.12 fold enrichment (6-mer frequency, TF over GST control); with SPIB it was 1.2 fold enrichment (6-mer frequency, TF over GST control); with ELK3 it was 1.15 fold enrichment (6-mer frequency, TF over GST control).
For GCTGTA, the binding signal with FLI1 is 1.02 fold enrichment (6-mer frequency, TF over GST control); with ELK1 it was 1.04 fold enrichment (6-mer frequency, TF over GST control); with GABPA, 1.15 fold enrichment (6-mer frequency, TF over GST control); with ERG it was 1.08 fold enrichment (6-mer frequency, TF over GST control); in the assay with ELF1, 1.21 fold enrichment (6-mer frequency, TF over GST control); with EHF it was 1.1 fold enrichment (6-mer frequency, TF over GST control). Further, the binding signal with SPI1 is 1.04 fold enrichment (6-mer frequency, TF over GST control); with SPIB it was 1.04 fold enrichment (6-mer frequency, TF over GST control); with ELK3, 1.14 fold enrichment (6-mer frequency, TF over GST control).
As for CCCTTG, the binding signal is 1.14 fold enrichment (6-mer frequency, TF over GST control) with FLI1; 1.21 fold enrichment (6-mer frequency, TF over GST control) with ELK1; 1.24 fold enrichment (6-mer frequency, TF over GST control) with GABPA; 1.23 fold enrichment (6-mer frequency, TF over GST control) with ERG; 1.3 fold enrichment (6-mer frequency, TF over GST control) in the assay with ELF1; 1.22 fold enrichment (6-mer frequency, TF over GST control) with EHF. In addition, the binding signal in the assay with SPI1 was 1.16 fold enrichment (6-mer frequency, TF over GST control); in the assay with SPIB it was 1.19 fold enrichment (6-mer frequency, TF over GST control); with ELK3 it was 1.2 fold enrichment (6-mer frequency, TF over GST control).
Turning to TTTTTA, the binding signal in the assay with FLI1 is 1.23 fold enrichment (6-mer frequency, TF over GST control); with ELK1 it was 1.2 fold enrichment (6-mer frequency, TF over GST control); with GABPA it was 1.23 fold enrichment (6-mer frequency, TF over GST control); with ERG, 1.25 fold enrichment (6-mer frequency, TF over GST control); in the assay with ELF1 it was 1.35 fold enrichment (6-mer frequency, TF over GST control); with EHF, 1.37 fold enrichment (6-mer frequency, TF over GST control). The binding signal with SPI1 is 1.47 fold enrichment (6-mer frequency, TF over GST control); with SPIB it was 1.37 fold enrichment (6-mer frequency, TF over GST control); with ELK3, 1.3 fold enrichment (6-mer frequency, TF over GST control).
As to GTCACA, the binding signal in the assay with FLI1 is 1.11 fold enrichment (6-mer frequency, TF over GST control); with ELK1, 1.1 fold enrichment (6-mer frequency, TF over GST control); in the assay with GABPA, 1.12 fold enrichment (6-mer frequency, TF over GST control); with ERG, 1.13 fold enrichment (6-mer frequency, TF over GST control); with ELF1 it was 1.17 fold enrichment (6-mer frequency, TF over GST control); with EHF it was 1.07 fold enrichment (6-mer frequency, TF over GST control). The binding signal in the assay with SPI1 is 1.13 fold enrichment (6-mer frequency, TF over GST control); in the assay with SPIB it was 1.07 fold enrichment (6-mer frequency, TF over GST control); in the assay with ELK3 it was 1.04 fold enrichment (6-mer frequency, TF over GST control).
ATCTAC: the binding signal with FLI1 is 1.2 fold enrichment (6-mer frequency, TF over GST control); with ELK1, 1.38 fold enrichment (6-mer frequency, TF over GST control); with GABPA, 1.22 fold enrichment (6-mer frequency, TF over GST control); in the assay with ERG it was 1.2 fold enrichment (6-mer frequency, TF over GST control); with ELF1, 1.34 fold enrichment (6-mer frequency, TF over GST control); in the assay with EHF, 1.25 fold enrichment (6-mer frequency, TF over GST control). Besides, the binding signal with SPI1 is 1.34 fold enrichment (6-mer frequency, TF over GST control); with SPIB, 1.35 fold enrichment (6-mer frequency, TF over GST control); in the assay with ELK3 it was 1.27 fold enrichment (6-mer frequency, TF over GST control).
As for CCATTC, the binding signal with FLI1 is 1.22 fold enrichment (6-mer frequency, TF over GST control); with ELK1 it was 1.09 fold enrichment (6-mer frequency, TF over GST control); with GABPA, 1.1 fold enrichment (6-mer frequency, TF over GST control); in the assay with ERG, 1.2 fold enrichment (6-mer frequency, TF over GST control); with ELF1, 1.17 fold enrichment (6-mer frequency, TF over GST control); in the assay with EHF, 1.07 fold enrichment (6-mer frequency, TF over GST control). In addition, the binding signal with SPI1 is 1.16 fold enrichment (6-mer frequency, TF over GST control); with SPIB it was 1.09 fold enrichment (6-mer frequency, TF over GST control); with ELK3, 1.29 fold enrichment (6-mer frequency, TF over GST control).
